Records with an inconclusive call do not appear. A call without a number means that no potency is given here. The source made the active and inactive calls. Calls follow the shape of the dose curve; as a rule, active = well fitted curve in the direction sought with a large enough effect; inconclusive = small, poorly fitted or top-dose-only effect, or another doubt; inactive = no such curve, though single readings can be large; an effect the other way counts as inactive or inconclusive.
Key:
[1] = qHTS assay for measurement of the activity of small molecule inhibitors on Zika virus induced Caspase-3 activity in human iPSC derived neural progenitor cells (hNPCs) (AID 1224857); conditions: hNPCs ZIKV-induced caspase-3/7, Caspase-Glo luminescence, 6 h; series mostly up to 45.7 µM; also: nearly all actives have a fitted effect of over 65% in size; also: potency is read from the fitted curve at half-maximal effect
How it was run: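 Percent inhibition of virus-induced caspase-3/7 luminescence (Caspase-Glo), scaled between uninfected cells and Zika-infected cells. hNPCs received compound 1 hr before ZIKV at 2 FFU/cell, with 6 hours infection at 37 C.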

[2] = qHTS assay for measurement of the activity of small molecule inhibitors on Zika virus induced Caspase-3 activity in human astrocytoma cells (AID 1224859); conditions: SNB-19 ZIKV-induced caspase-3/7, luminescence, 6 h; series mostly up to 45.7 µM
How it was run: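 Luminescent caspase-3/7 read-out (30 min reagent, room temperature) in human SNB-19 cells infected 6 h with ZIKV (2 FFU/cell) after 1 h compound pre-incubation; Data were normalised to uninfected and infected wells.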

[3] = qHTS assay to identify small molecule inhibitors of chordoma cells - UCH-1 (AID 1259355); conditions: UCH-1 chordoma viability, CellTiter-Glo, 48 h, combination; series mostly up to 46.1 µM; also: nearly all actives have a fitted effect of over 55% in size
How it was run: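 Seed 800 cells per well; incubate overnight at 37 C, 5% CO2. Add test compounds (15 concentrations), then the auranofin–topoisomerase-agent combination. Incubate 48hr, add CellTiter-Glo, wait 30min, read luminescence.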

SMILES | Potency [1] | outcome [2] | Potency [3]
C[C@@H]1CN(C2CCC(C#N)(c3ccc(F)cc3)CC2)CC[C@]1(C(=O)O)c1ccccc1 (stereo partly drawn) | inactive | inactive | –
CC#C[C@]1(O)CC[C@H]2[C@@H]3C[C@H](C)C4=CC(=O)CC[C@]4(C)[C@H]3CC[C@@]21C | inactive | inactive | –
O=C(CCCCl)c1ccc(F)cc1 | inactive | inactive | –
CN1[C@@H]2CC[C@H]1CC(OC(=O)c1cc(Cl)cc(Cl)c1)C2 (stereo partly drawn) | inactive | inactive | –
COc1cc(C[C@@H](C)N)c(OC)cc1C | inactive | inactive | –
CCO[C@H]1O[C@@H]2OC3(C)CC[C@H]4[C@H](C)CC[C@@H]([C@H]1C)[C@@]24OO3 | inactive | inactive | –
Nc1ccc(N)cc1 | inactive | inactive | –
CCN(CC)Cc1nccn1-c1ccc([N+](=O)[O-])cc1C(=O)c1ccccc1Cl | inactive | inactive | –
COP(=S)(OC)Oc1ccc(S(N)(=O)=O)cc1 | inactive | inactive | –
NC1(c2ccccc2)CCCCC1 | inactive | inactive | –
CN1C(=O)CN=C(c2ccccc2)c2cc(Cl)ccc21 | inactive | inactive | –
CC(C(O)c1ccccc1)N(C)C/C=C/c1ccccc1 (stereo not drawn) | inactive | inactive | –
C[C@]12CC[C@H]3[C@@H](CCC4=CC(=O)CC[C@@]43C)[C@@H]1CC[C@@H]2C(=O)O | inactive | inactive | –
C1CN2CCC1CC2 | inactive | inactive | –
CCCN(CCC)CCc1c[nH]c2ccccc12 | inactive | inactive | –
CC1COC2(c3ccccc3Cl)c3cc(Cl)ccc3NC(=O)CN12 (stereo not drawn) | inactive | inactive | –
Cc1nc2ccccc2c(=O)n1-c1ccccc1Cl | inactive | inactive | –
Cc1nnc2n1-c1sc(CCC(=O)N3CCOCC3)cc1C(c1ccccc1Cl)=NC2 | inactive | inactive | –
COc1cc(C[C@@H](C)N)c(OC)cc1Br | inactive | inactive | –
OC(O)C(Cl)(Cl)Cl | inactive | inactive | –
CC1N=C(N)OC1c1ccccc1 (stereo not drawn) | inactive | inactive | –
COc1cc(CC(C)N)cc2c1OCO2 (stereo not drawn) | inactive | inactive | –

SMILES | Potency [1] | outcome [2] | Potency [3]
C=CC[C@]1(O)CC[C@H]2[C@@H]3CCC4=CC(=O)CCC4=C3C=C[C@@]21C | inactive | inactive | –
CNC(C)Cc1ccccc1OC (stereo not drawn) | inactive | inactive | –
C[C@]12CC[C@H](O)CC1=CC[C@@H]1[C@@H]2CC[C@]2(C)C(=O)CC[C@@H]12 | inactive | inactive | –
C[C@H]1CNCCc2ccc(Cl)cc21 | inactive | inactive | –
COCC(=O)N(c1c(C)cccc1C)C(C)C(=O)OC (stereo not drawn) | inactive | inactive | –
O=C(CBr)Nc1ccc(Cl)cc1C(=O)c1ccccc1F | inactive | inactive | –
CN1C(=O)CN=C(c2ccccc2)c2cc([N+](=O)[O-])ccc21 | inactive | inactive | –
COc1cc(CC#N)cc(OC)c1OC | inactive | inactive | –
O=C(O)CCCCCCNC1c2ccccc2CCc2ccccc21 | inactive | inactive | –
C=CCN1CC[C@]23CCCC[C@H]2[C@H]1Cc1ccc(O)cc13 | inactive | inactive | –
CCOC(=O)c1cncn1C(C)c1ccccc1 (stereo not drawn) | inactive | inactive | inactive
CC(C)[N+](C)(CCC(C(N)=O)(c1ccccc1)c1ccccc1)C(C)C | 31.6 µM (active) | inactive | inactive
O=c1n(Cl)c(=O)n(Cl)c(=O)n1Cl | inactive | inactive | inactive
CCC(=O)O[C@H]1CC[C@H]2[C@@H]3CCC4=CC(=O)CC[C@]4(C)[C@H]3CC[C@]12C | inactive | inactive | inactive
Cc1ccc(N=CN(C)C=Nc2ccc(C)cc2C)c(C)c1 | inactive | inactive | inactive
CCCC(C)C1(CC)C(=O)N=C(S)NC1=O (stereo not drawn) | – | inactive | –
CCOC(=O)NC(C)(C)Cc1ccc(Cl)cc1 | – | inactive | –
O=C1NCN(c2ccccc2)C12CCN(CCCOc1ccc(F)cc1)CC2 | – | inactive | –
CN1C2CCC(C)(C)C1CC(OC(=O)C(O)(c1cccs1)c1cccs1)C2 (stereo not drawn) | – | inactive | –
C[C@]12C=CC(=O)C=C1CC[C@@H]1[C@@H]2CC[C@@]2(C)[C@H]1CC[C@]2(C)O | inactive | inactive | inactive
C[C@H](CN1CCOCC1)C(C(=O)N1CCCC1)(c1ccccc1)c1ccccc1 | inactive | inactive | –
O=C(O)Cc1ccccc1 | – | inactive | –

SMILES | Potency [1] | outcome [2] | Potency [3]
Nc1ccc(Cl)cc1C(=O)c1ccccc1F | – | inactive | –
CCN(CC)CCOC(=O)C(C)(c1ccccc1)c1ccccc1 | inactive | inactive | inactive
NC(=O)OCCCc1ccccc1 | inactive | inactive | inactive
C[N+]1(C)[C@@H]2CC[C@H]1CC(OC(=O)C(CO)c1ccccc1)C2 (stereo partly drawn) | inactive | inactive | inactive
C[C@@H]1O[C@@H](O[C@@H]2C=C3CC[C@@H]4[C@H](CC[C@]5(C)[C@@H](c6ccc(=O)oc6)CC[C@]45O)[C@@]3(C)CC2)[C@H](O)[C@H](O)[C@H]1O | – | inactive | –
CCC1(c2cccc(O)c2)CCCCN(C)C1 (stereo not drawn) | – | inactive | –
CCOC(=O)NC(O)C(Cl)(Cl)Cl (stereo not drawn) | inactive | inactive | inactive
C[C@]12Cc3nonc3C[C@@H]1CC[C@@H]1[C@@H]2CC[C@@]2(C)[C@H]1CC[C@]2(C)O | inactive | inactive | –
CCC(OC(C)=O)C(CC(C)NC)(c1ccccc1)c1ccccc1 (stereo not drawn) | – | inactive | –
c1ccc2c(c1)Sc1ccccc1N2CC1CN2CCC1CC2 (stereo not drawn) | – | inactive | –
CN1C[C@@H](NS(=O)(=O)N(C)C)C[C@@H]2c3cccc4c3c(cn4C)C[C@H]21 | inactive | inactive | inactive
CCC1(c2ccccc2)CCC(=O)NC1=O (stereo not drawn) | inactive | inactive | inactive
Sc1ccccc1Cl | – | inactive | –
CN1CCc2cc(Cl)c(O)cc2[C@H]2c3ccccc3CC[C@@H]21 | inactive | inactive | inactive
C[C@H]1C(=O)O[C@@H]2CCN3CC=C(COC(=O)[C@](C)(O)[C@]1(C)O)[C@H]23 | inactive | inactive | inactive
CCN(Cc1ccc(Cl)nc1)/C(=C/[N+](=O)[O-])NC | – | inactive | –
CCCC[N+]1(C)[C@@H]2CC(OC(=O)[C@H](CO)c3ccccc3)C[C@H]1[C@@H]1O[C@@H]12 (stereo partly drawn) | inactive | inactive | inactive
NCc1cccnc1 | inactive | inactive | inactive
C=CCOC(Cn1ccnc1)c1ccc(Cl)cc1Cl (stereo not drawn) | inactive | inactive | inactive
COc1ccc2c(C(=O)c3ccc(Cl)cc3)c(C)n(CC(=O)O)c2c1 | inactive | inactive | –

From PubChem BioAssay (NCATS)
